Results reported in the supplement of paper PMC10849652.
Targets with a hit are over-represented here; the source holds about 8,800 in all. About 0.5% of all pairs of compound and target were hits. Values without a mark were called inactive.

What was measured:
Assay in all cases: log2 fold change, soluble protein after heating vs DMSO (PISA); higher = thermal stabilisation; K562 lysate, 10 uM; active = over 0.2 and 3.5 SD of the protein, either way, in both replicates (recomputed)
nilotinib = compound: Cc1cn(-c2cc(NC(=O)c3ccc(C)c(Nc4nccc(-c5cccnc5)n4)c3)cc(C(F)(F)F)c2)cn1 [nilotinib]
In short: (§1)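 The values are log-two fold changes in thermal stability compared with solvent controls and come from duplicates. They were obtained by TMTpro 16plex LC-MS/MS, with channel sums equalised, on the supernatant after 21,000xg for 90 min. That supernatant came from crude K562 extract at 1 mg/mL protein treated with 10 μM compound for 30 min, heated for 3 min across 48°C-58°C, pooled and brought to 0.5% NP-40 at 4°C.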

[1] = compound: Cc1nc(Nc2n[nH]c3c2CN(C(=O)N[C@H](CN(C)C)c2ccccc2)C3(C)C)c2sccc2n1
In short: as §1

dasatinib = compound: Cc1nc(Nc2ncc(C(=O)Nc3c(C)cccc3Cl)s2)cc(N2CCN(CCO)CC2)n1 [dasatinib]
In short: as §1

[2] = compound: Cc1ncc(-c2ccnc(Nc3ccc(S(C)(=O)=O)cc3)n2)n1C(C)C
In short: as §1

[3] = compound: Cn1cc(-c2ccc3c(c2)CCN3C(=O)Cc2cccc(C(F)(F)F)c2)c2c(N)ncnc21
In short: as §1

quisinostat = compound: Cn1cc(CNCC2CCN(c3ncc(C(=O)NO)cn3)CC2)c2ccccc21 [quisinostat]
In short: as §1

tipifarnib = compound: Cn1cncc1[C@@](N)(c1ccc(Cl)cc1)c1ccc2c(c1)c(-c1cccc(Cl)c1)cc(=O)n2C [tipifarnib]
In short: as §1

[4] = compound: NC(=O)Nc1cc(-c2cccc(F)c2)sc1C(=O)N[C@H]1CCCNC1
In short: as §1

[5] = compound: NC(=O)c1cnc(N[C@@H]2CCCC[C@@H]2N)nc1Nc1cccc(-n2nccn2)c1
In short: as §1

[6] = compound: NC1(c2ccc(-c3nc4ccn5c(=O)[nH]nc5c4cc3-c3ccccc3)cc2)CCC1
In short: as §1

[7] = compound: NCC(=O)Nc1ccc(-n2nc(C(F)(F)F)cc2-c2ccc3c(ccc4ccccc43)c2)cc1
In short: as §1

vorinostat = compound: O=C(CCCCCCC(=O)Nc1ccccc1)NO [vorinostat]
In short: as §1

silmitasertib = compound: O=C(O)c1ccc2c(c1)nc(Nc1cccc(Cl)c1)c1ccncc12 [silmitasertib]
In short: as §1

[8] = compound: O=C1NC(=O)C(c2cnc3ccccn23)=C1c1cn2c3c(cc(F)cc13)CN(C(=O)N1CCCCC1)CC2
In short: as §1

entospletinib = compound: c1cn2cc(-c3ccc4cn[nH]c4c3)nc(Nc3ccc(N4CCOCC4)cc3)c2n1 [entospletinib]
In short: as §1

UniProt P49448, sequence (P49448 whole entry, looked up): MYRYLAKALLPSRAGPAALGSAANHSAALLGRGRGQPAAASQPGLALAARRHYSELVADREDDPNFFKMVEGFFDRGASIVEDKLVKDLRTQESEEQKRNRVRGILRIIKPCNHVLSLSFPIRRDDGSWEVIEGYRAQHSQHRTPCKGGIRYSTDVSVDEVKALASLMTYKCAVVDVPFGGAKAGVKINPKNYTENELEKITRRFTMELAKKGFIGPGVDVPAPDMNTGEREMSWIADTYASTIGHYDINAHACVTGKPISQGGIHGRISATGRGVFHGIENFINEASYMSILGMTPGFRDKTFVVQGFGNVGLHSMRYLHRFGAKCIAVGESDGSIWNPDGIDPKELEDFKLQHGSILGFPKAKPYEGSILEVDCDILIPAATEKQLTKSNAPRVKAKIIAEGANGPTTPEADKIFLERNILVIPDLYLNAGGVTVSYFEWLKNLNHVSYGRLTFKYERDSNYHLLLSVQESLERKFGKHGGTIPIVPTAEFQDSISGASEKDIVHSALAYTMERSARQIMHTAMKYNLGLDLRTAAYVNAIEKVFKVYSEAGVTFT
UniProt Q9H0C8, sequence (Q9H0C8 whole entry, looked up): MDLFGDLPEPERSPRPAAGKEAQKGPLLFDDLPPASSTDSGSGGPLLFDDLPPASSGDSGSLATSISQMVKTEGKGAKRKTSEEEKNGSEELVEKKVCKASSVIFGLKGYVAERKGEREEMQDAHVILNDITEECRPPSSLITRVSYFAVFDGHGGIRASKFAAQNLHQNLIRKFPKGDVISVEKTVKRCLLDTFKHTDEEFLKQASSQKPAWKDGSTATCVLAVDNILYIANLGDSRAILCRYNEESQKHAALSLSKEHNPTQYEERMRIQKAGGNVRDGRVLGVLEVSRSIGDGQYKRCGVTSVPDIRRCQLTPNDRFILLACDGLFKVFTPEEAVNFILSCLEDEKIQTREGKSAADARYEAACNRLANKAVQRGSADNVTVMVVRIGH
UniProt Q9NVR2, sequence (Q9NVR2 whole entry, looked up): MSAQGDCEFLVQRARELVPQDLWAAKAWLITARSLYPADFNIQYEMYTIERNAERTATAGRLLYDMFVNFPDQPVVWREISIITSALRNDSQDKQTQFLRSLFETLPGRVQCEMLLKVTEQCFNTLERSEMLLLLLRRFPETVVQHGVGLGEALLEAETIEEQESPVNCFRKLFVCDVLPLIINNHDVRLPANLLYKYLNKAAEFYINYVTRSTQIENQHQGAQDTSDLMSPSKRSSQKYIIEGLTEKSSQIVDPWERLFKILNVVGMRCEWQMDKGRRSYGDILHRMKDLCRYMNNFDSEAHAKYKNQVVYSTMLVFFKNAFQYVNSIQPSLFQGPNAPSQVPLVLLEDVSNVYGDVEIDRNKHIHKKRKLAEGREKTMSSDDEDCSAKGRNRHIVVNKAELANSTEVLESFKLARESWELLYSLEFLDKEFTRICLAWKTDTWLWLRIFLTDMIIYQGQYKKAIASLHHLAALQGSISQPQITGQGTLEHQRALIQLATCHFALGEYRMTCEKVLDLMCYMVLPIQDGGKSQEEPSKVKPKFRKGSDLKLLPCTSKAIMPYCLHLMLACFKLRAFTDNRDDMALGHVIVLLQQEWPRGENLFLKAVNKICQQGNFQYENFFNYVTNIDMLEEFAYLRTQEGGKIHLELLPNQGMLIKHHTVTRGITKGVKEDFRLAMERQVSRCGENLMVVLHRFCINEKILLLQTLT
UniProt P09211, sequence (P09211 whole entry, looked up): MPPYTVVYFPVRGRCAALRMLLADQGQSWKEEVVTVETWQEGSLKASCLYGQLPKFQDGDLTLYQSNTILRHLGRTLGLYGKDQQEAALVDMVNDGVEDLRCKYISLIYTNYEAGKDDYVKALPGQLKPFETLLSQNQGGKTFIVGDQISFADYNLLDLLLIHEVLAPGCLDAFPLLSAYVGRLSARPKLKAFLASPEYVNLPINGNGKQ
UniProt P52655, sequence (P52655 whole entry, looked up): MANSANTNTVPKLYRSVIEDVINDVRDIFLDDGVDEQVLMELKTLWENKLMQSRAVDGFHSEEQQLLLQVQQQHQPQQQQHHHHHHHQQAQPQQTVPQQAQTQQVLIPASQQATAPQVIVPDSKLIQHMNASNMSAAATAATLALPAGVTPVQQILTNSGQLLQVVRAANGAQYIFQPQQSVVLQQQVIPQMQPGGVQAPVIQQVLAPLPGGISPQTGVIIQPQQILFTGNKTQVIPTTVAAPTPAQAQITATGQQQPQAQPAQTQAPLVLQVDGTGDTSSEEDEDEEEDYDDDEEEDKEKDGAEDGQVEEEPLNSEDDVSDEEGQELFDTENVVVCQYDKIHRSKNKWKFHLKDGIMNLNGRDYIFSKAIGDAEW
UniProt Q3T8J9, sequence (Q3T8J9 whole entry, looked up): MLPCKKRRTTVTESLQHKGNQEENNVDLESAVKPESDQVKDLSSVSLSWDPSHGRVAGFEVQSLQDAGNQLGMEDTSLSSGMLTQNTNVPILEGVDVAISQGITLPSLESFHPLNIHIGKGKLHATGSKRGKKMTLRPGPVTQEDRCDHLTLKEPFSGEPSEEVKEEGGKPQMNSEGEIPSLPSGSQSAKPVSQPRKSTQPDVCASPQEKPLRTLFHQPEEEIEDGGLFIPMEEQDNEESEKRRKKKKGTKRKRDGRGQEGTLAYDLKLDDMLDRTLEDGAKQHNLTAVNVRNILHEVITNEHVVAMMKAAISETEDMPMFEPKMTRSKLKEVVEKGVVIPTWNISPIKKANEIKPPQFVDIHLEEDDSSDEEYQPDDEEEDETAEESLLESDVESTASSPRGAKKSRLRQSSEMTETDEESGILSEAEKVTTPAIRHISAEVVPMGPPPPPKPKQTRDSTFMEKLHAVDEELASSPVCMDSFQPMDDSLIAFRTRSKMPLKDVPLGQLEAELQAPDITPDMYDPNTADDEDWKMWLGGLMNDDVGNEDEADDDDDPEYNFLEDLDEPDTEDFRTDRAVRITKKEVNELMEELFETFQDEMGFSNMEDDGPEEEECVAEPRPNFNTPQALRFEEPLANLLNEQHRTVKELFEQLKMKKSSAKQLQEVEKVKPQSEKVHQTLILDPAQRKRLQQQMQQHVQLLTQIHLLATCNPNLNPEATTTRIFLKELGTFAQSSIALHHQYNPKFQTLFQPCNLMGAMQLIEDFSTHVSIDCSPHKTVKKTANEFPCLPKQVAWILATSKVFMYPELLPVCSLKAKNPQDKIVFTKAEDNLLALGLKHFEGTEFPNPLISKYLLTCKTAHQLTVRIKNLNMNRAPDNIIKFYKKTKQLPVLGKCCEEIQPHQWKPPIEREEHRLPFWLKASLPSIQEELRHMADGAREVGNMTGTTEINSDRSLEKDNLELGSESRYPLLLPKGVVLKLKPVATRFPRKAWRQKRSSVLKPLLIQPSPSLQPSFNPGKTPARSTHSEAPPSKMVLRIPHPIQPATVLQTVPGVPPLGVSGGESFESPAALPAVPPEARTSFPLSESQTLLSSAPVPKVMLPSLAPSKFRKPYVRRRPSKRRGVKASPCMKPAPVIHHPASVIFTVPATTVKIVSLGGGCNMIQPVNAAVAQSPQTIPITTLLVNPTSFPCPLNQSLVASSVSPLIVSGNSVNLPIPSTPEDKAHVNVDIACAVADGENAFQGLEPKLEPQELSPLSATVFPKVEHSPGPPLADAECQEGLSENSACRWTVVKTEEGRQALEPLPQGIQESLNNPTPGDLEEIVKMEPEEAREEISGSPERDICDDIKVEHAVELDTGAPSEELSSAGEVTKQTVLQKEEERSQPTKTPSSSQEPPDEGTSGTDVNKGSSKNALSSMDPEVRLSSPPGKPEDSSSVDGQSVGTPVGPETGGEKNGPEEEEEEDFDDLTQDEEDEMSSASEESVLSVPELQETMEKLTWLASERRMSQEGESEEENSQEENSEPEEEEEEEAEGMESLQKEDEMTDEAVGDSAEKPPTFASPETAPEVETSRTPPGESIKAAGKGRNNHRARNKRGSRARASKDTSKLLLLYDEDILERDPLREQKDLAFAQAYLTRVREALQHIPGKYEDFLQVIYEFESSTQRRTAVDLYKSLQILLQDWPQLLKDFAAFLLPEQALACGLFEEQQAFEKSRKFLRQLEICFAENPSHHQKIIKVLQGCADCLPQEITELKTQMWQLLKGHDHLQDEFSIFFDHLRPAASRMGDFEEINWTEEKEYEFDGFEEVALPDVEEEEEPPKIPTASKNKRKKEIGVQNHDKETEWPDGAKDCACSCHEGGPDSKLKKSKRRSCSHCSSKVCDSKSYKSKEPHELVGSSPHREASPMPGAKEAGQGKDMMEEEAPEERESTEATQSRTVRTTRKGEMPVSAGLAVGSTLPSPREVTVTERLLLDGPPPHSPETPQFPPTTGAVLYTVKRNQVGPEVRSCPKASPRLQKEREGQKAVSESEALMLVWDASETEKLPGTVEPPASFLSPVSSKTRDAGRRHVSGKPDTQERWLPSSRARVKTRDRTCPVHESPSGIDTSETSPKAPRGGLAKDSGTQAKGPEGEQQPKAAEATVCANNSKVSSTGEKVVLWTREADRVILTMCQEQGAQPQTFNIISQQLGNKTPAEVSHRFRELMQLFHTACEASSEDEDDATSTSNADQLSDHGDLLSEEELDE
UniProt O60547, sequence (O60547 whole entry, looked up): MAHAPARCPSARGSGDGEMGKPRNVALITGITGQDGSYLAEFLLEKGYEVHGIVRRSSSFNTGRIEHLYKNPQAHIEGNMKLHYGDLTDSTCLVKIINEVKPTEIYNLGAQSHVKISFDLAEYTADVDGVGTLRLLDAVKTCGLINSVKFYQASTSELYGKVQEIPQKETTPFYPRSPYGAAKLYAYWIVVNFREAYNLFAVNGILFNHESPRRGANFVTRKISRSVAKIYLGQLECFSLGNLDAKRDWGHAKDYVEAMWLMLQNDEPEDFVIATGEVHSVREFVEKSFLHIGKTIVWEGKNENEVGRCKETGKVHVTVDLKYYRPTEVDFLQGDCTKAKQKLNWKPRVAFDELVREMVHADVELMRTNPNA
UniProt Q9BUE6, sequence (Q9BUE6 whole entry, looked up): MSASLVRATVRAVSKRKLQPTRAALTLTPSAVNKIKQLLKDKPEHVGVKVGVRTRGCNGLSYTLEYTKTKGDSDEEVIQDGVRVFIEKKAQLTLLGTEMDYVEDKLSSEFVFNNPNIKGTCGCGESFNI

Target	log2 fold change (nilotinib)	log2 fold change [1]	log2 fold change (dasatinib)	log2 fold change [2]	log2 fold change [3]	log2 fold change (quisinostat)	log2 fold change (tipifarnib)	log2 fold change [4]	log2 fold change [5]	log2 fold change [6]	log2 fold change [7]	log2 fold change (vorinostat)	log2 fold change (silmitasertib)	log2 fold change [8]	log2 fold change (entospletinib)
GTF3C3 (UniProt Q9Y5Q9)	0.035	0.052	0.008	-0.026	0.009	-0.134	-0.057	0.031	0.009	-0.084	-0.007	-0.291 (active)	0.018	0.011	-0.052
ISCA1 isoform 2 (UniProt Q9BUE6)	0.043	0.251	0	0.111	-0.002	0.025	0.026	-0.05	-0.007	0.013	-0.005	0.043	0.015	0.004	0.071
GON4L (UniProt Q3T8J9)	0.003	0.012	0.025	0.067	0.041	-0.061	-0.01	0.019	-0.02	0.022	-0.051	-0.162	0.066	-0.076	0.067
GOLGA1 (UniProt Q92805)	0.033	-0.009	-0.026	-0.015	0.022	-0.073	-0.099	0.042	0.106	0.004	0.048	0.07	0.01	-0.076	-0.014
HMGCS1 (UniProt Q01581)	0.003	-0.015	0.02	0.012	-0.005	-0.007	0.001	-0.016	-0.008	-0.018	0.018	0.53 (active)	0.011	0.013	-0.002
IMMT (UniProt Q16891)	-0.009	0.016	-0.075	0.037	0.01	0.041	-0.005	-0.007	-0.017	-0.035	-0.005	0.056	0.033	0.016	0.017
INTS10 (UniProt Q9NVR2)	-0.01	-0.025	-0.054	-0.024	0.109	-0.034	-0.021	0.011	0.039	0.028	0.027	-0.438 (active)	0.047	0.002	0.006
IGF2BP3 (UniProt O00425)	-0.046	0.008	-0.035	0.006	0.063	-0.045	0.008	0.039	0.013	-0.027	-0.012	-0.305 (active)	0.025	0	0.006
ILKAP (UniProt Q9H0C8)	0.023	-0.01	0.025	-0.094	-0.009	0.011	-0.005	0.005	0.026	0.044	-0.05	-0.288 (active)	0.053	-0.024	-0.001
GSTP1 (UniProt P09211)	0.006	-0.001	-0.035	-0.003	-0.01	-0.016	0.029	-0.029	-0.004	0.01	-0.011	-0.352 (active)	0.127	0.04	-0.001
IGF2BP2 (UniProt Q9Y6M1)	-0.051	0.008	-0.055	-0.008	0.031	0.012	0.028	0.06	0.016	0.019	-0.016	-0.239 (active)	0.088	0	0.026
IMPACT (UniProt Q9P2X3)	0.087	-0.066	0.013	-0.687 (active)	0.04	-0.103	-0.13	0.11	0.071	0.087	0.019	-0.125	-0.096	-0.082	-0.027
GTF2H4 (UniProt Q92759)	0.006	0.021	0.003	0.019	-0.011	-0.029	-0.008	0.07	0.04	-0.08	0.01	-0.24 (active)	-0.021	-0.021	0.046
GTF2A1 (UniProt P52655)	0.024	-0.047	0.022	0.095	0.046	-0.039	0.021	-0.04	0.007	-0.012	-0.029	0.094	-0.043	0.052	0.039
GRK6 isoform 2 (UniProt P43250)	-0.024	0.094	0.023	0.005	-0.014	-0.043	0	0.012	0.028	-0.097	0.001	-0.227	0.48 (active)	-0.012	-0.123
GOLPH3 (UniProt Q9H4A6)	-0.008	0.008	-0.071	0.044	-0.013	-0.065	-0.039	0.012	-0.023	-0.02	-0.06	-0.06	-0.001	0.023	0.026
GLUD2 (UniProt P49448)	0.053	-0.067	0.013	-0.003	-0.017	0.039	0.047	0.015	0.012	-0.004	0.297 (active)	0.096	0.022	0.026	-0.084
HDHD5 (UniProt Q9BXW7)	0.157	-0.081	0.023	-0.052	-0.042	-0.026	-0.008	0.028	-0.014	-0.036	0.018	-0.249 (active)	0.043	-0.002	-0.059
IMMT (UniProt C9J406)	-0.044	0.09	0.045	0.012	0.051	0.022	-0.03	0	0.023	-0.038	-0.084	0.174	0.092	-0.002	-0.172
GMDS (UniProt O60547)	-0.023	0.05	-0.043	-0.03	-0.013	-0.041	0.029	0.038	-0.005	-0.029	0.027	-0.309 (active)	0.041	-0.016	0.032
GPR108 (UniProt Q9NPR9)	0.044	0.033	-0.035	0.011	-0.057	-0.063	-0.088	-0.013	0.046	-0.002	-0.001	-0.024	0.001	-0.007	-0.008
